Screening data from PubChem BioAssay.
NPSR antag: blocks cAMP signaling of the human neuropeptide S receptor; 220,000 tested, 1% active; Potency, µM (series often up to 38.3 µM), without a hit: top-dose activity change, negative = inhibition, hits mostly inhibitors; AID 1461; CHO-NPSR cells, cAMP TR-FRET, antagonist mode; further: nearly all actives have a fitted effect of over 50% in size
Target sequence (Q6W5P4 whole entry, looked up): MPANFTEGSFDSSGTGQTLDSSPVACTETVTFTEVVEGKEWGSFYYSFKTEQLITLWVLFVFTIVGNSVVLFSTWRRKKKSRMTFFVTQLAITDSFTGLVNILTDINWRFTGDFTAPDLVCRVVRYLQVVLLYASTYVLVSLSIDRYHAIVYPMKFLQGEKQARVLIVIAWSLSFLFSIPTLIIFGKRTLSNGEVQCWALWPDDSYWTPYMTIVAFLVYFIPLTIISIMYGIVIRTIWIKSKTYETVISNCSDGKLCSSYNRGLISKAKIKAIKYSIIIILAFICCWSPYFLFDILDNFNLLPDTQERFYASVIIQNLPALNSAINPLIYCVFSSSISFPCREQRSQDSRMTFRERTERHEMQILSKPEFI
ERK EGF inh: inhibitors of EGF-stimulated ERK signaling pathway. HEK293-V1b, EGF-stimulated phospho-ERK AlphaScreen. Potency, µM (top dose mostly 11.5 µM), inactives show at the top dose activity change, negative = inhibition, hits mostly inhibitors. 130,000 tested, 0.41% active. AID 1454;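 further: plate controls were stimulated vehicle wells for no effect and unstimulated vehicle basal for full effect; nearly all actives have a fitted effect of over 55% in size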
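In this qHTS, HEK293 cells with stable type-1 vasopressin (V1b) receptor were exposed to compound at 37C for 30 min, stimulated 5 min with EGF at 25 nM, lysed, and probed for phospho-ERK by AlphaScreen.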
* hit, by the source's call; u = inconclusive; x = not tested or not shown; [ ] = another dose, or the depositor's remark. This is one part of a sample in which hits are shown more often than they occur. The call rests on the fitted dose curve; in most records, active means well fitted curve in the direction sought with a large enough effect; inconclusive means small, poorly fitted or top-dose-only effect, or another doubt; inactive means no such curve, though single readings can be large; an effect the other way counts as inactive or inconclusive. Unless noted, on the % scale 0 is the no-effect control and ±100 the full control effect; potency means the concentration at half of the fitted maximal effect.

SMILES	NPSR antag	ERK EGF inh
Cc1ccc(-n2c(=O)c3c4c(sc3n3c(=S)[nH]nc23)CCC4)cc1	27%	3%[57.5 µM]
CCCn1c(-c2ccc(F)cc2)nc2c(NC(C)CN(C)C)nc(C)nc21 (configuration not stated)	x	5%
Cc1cc(C2N=C(N)Nc3nc4ccccc4n32)c(C)n1-c1ccccc1Cl (configuration not stated)	-8%[46.1 µM]	x
N#C/C(=C\c1ccc(N2CCOCC2)o1)C(=O)NC1CCCCC1	u	-14%[57.5 µM]
C[C@H]1CC[C@@H]2N(C1)C[C@H]1[C@@H]3C[C@H]4[C@@H](C/C(=N\O)[C@H]5C[C@@H](O)CC[C@@]54C)[C@@H]3CC[C@H]1[C@]2(C)O	x	-12%
COc1ccc(C2C3(C#N)C(N)=NC(OC)(OC)C23C#N)cc1 (configuration not stated)	5%	25µM*
O=C(NCCOc1ccccc1)O[C@@H]1C(=O)c2cc(Br)ccc2O[C@H]1c1ccc2c(c1)OCO2	x	-5%
C#CC(N)CCC(=O)O (configuration not stated)	-7%[46.1 µM]	19%
C[C@@H](CCc1ccc(O)cc1)NCCc1ccc(O)c(O)c1	x	-3%
N#CCCn1c(=O)c(-c2cccs2)nc2cnc(OCc3ccccc3)nc21	x	-4%
C/C(=N\Nc1ncc(Cl)cc1Cl)c1ccccn1	1.3µM*	-5%
COc1cc(/C=C2\SC(=O)NC2=O)ccc1Oc1ccc([N+](=O)[O-])cc1[N+](=O)[O-]	10µM*	5%
O=C(c1ccncc1)N1CCC2(CCCN(c3cccc(-c4ccccc4)c3)C2)CC1	x	0%
O=C1ON=C(c2ccccc2)/C1=C/c1cccnc1	-11%	-1%
CCCCCC(=O)O[C@@]1(C(C)=O)CCC2C3CCC4=CC(=O)CC[C@@]4(C)C3CC[C@]21C (some centres not stated)	x	21%
N=c1c2c(ncn1CCCO)Oc1c(ccc3ccccc13)C2c1ccccc1 (configuration not stated)	-45%	-11%[57.5 µM]
COC1=C(Nc2ccccc2OC)C(=O)c2ccccc2C1=O	-26%	14µM*
Cc1cc(N)c2ccccc2[n+]1CCCCCCCCCCCCCC[n+]1c(C)cc(N)c2ccccc21	16µM*	28µM*
COC(=O)NC(c1ccccc1)c1c[nH]c2ccccc12 (configuration not stated)	x	-3%
CC(=O)O[C@]1(C(C)=O)CC[C@H]2[C@@H]3C[C@H](C)C4=CC(=O)CC[C@]4(C)[C@H]3CC[C@@]21C	2.5µM*	-5%[57.5 µM]
CO/N=C/C=C1/N(C)c2ccccc2C1(C)C	0%	-2%
CCOc1cc(/C=N/NC(N)=O)cc(Br)c1OCC(=O)Nc1ccccc1C	-16%[46.1 µM]	x
Cc1onc(-c2ccccc2)c1C(=O)N/N=C/c1cccc(O)c1	8%	40%
CC(C)(C)Nc1oc(-c2ccccc2)nc1-c1ccccc1F	x	-3%
CN=c1scc(-c2ccccc2F)n1/N=C/c1ccc(O)c(O)c1O	-28%	28µM*
SMILES	NPSR antag	ERK EGF inh
Cc1c(CC(C)(C)C(=O)O)n(Cc2ccc(Cl)cc2)c2ccc(F)cc12	x	-3%
CCOC(=O)c1sc(=NC(=O)c2ccc(OC(C)C)cc2)n(C)c1C	5µM*	-2%
Cc1onc(-c2ccccc2)c1C(=O)N/N=C/C=C/c1ccccc1	17%	18µM*
CC(C)[C@@H](CC(=O)N[C@@H]1CCNC[C@H]1C(=O)N[C@H](CC(=O)N[C@@H](CCC(=O)O)CC(=O)O)Cc1c[nH]c2ccccc12)NC(=O)C[C@H](CO)NC(=O)[C@@H]1CNCC[C@H]1N	x	-6%
CN(C)c1ccc(N=C/C=C2/N(C)c3ccccc3C2(C)C)cc1	-47%	14µM*
O=C(OC1Cc2c(O)cc(O)cc2OC1c1cc(O)c(O)c(O)c1-c1c(C2Oc3cc(O)cc(O)c3CC2OC(=O)c2cc(O)c(O)c(O)c2)cc(O)c(O)c1O)c1cc(O)c(O)c(O)c1 (configuration not stated)	x	17%
Cc1cc(/C=C2\SC(=S)N(C)C2=O)c(C)n1-c1cccc(O)c1	u	28µM*
CN(C)c1ccc(N=Nc2ccccc2C(=O)OCC(=O)N(C)c2ccccc2)cc1	4%	10µM*
Cc1ccc(C)c(NC(=S)NC(NC(=O)Cc2cccc3ccccc23)C(Cl)(Cl)Cl)c1 (configuration not stated)	7.9µM*	x
C=CC(C)(O)CC1[C@@]2(C)CCCC(C)(C)C2CC[C@]1(C)O (some centres not stated)	x	-10%
O=C(O)c1ccc(-c2cccc([N+](=O)[O-])c2)o1	19%	4%[57.5 µM]
Cc1cc(C)cc(-n2c3nc4ccccc4nc3c3c(=O)n(Cc4ccco4)cnc32)c1	10µM*	x
Cc1sc2ncnc(N/N=C/c3cccc(O)c3)c2c1C	-1%	15%
Cc1noc(C)c1C(=O)N1CCC2(CC1)CN(c1ccccn1)C2	x	2%
Cc1cc([C@](C)(N)C(=O)O)ccc1P(=O)(O)O	x	-8%
